# This is part of a sample that, as a whole, favours compounds with a hit. Of some 83,000 tested, about 20% had one in any assay.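 Results are percent growth after 48 hours of single-concentration exposure. 100 means growth as in untreated cells, lower positive values show inhibition; negative values down to -100 show cell death.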 A number with no mark means an inactive call. Calls of active or inactive are those of the source.
# Tested on: NCI-H226 lung
# Assay: NCI-60 one-dose screen, 48 h (100 = growth as untreated, 0 = no growth, -100 = all killed)
# Conditions: 10 µM unless noted
# Procedure: Growth inhibition of the NCI-H226 human Non-Small Cell Lung tumor cell line is measured as a screen for anti-cancer activity. Cells are grown in 96 well plates and exposed to the test compound for 48 hours. Compounds are tested at a single concentration, which is 10^-5 M for most compounds. The reported endpoint is percent growth (GI% or GIPRCNT), where numbers from 0 - 100% represent growth inhibition, and numbers from -100% - 0 represent cell death. For example, a value of 40 represents 60% growth inhibition. A value of 0 means no net growth occurred over the course of the experiment. A value of -40 indicates 40% of cells at the beginning of the experiment died by the end of the experiment. A value of -100 means all cells are dead at the end of the experiment.
# NCI-60 Human Tumor Cell Lines Screen was performed using the standard one-dose NCI protocol, which is described in more detail at https://dtp.cancer.gov/discovery_development/nci-60/default.htm.
# Compounds with GIPRCNT values below 10 were considered active. Activity score was based on GIPRCNT using the following formula: […]
# Score is 0 for GIPRCNT values of 100 or above, 50 for GIPRCNT values of 0, and 100 for GIPRCNT values of -100.
row,Compound,growth
1,C=C1C(=O)O[C@H]2[C@H]1CC/C(Cn1cc(-c3cc(C)c(C)cc3C)nn1)=C\CC[C@@]1(C)O[C@@H]21,-65.2% (active)
2,COc1cc2c(Oc3ccc(NC(=O)C4(C(=O)Nc5ccc(F)cc5)CC4)cc3F)ccnc2cc1OCCCN1CCOCC1,12.3%
3,COC[C@@H](C)n1c(C2CCOCC2)nc2c1C1C=C(OC)C(c3c(C)noc3C)=CC1N=C2 (stereo not given in full),65.1%
4,CO[C@@H](C(=O)N1Cc2[nH]nc(NC(=O)c3ccc(N4CCN(C)CC4)cc3)c2C1)c1ccccc1,37.3%
5,C[C@@]1(C(=O)Nc2ccc(F)nc2)CCCN1c1nc(Nc2cc(C3CC3)[nH]n2)c2cccn2n1,30.1%
6,COc1ccc(-n2c(=O)c3ccccc3n(Cc3ccc(C(=O)NO)cc3)c2=O)cc1,31.8%
7,COc1ccc2c(CCc3ccc(Cl)cc3)c3[n+](cc2c1OC)CCc1cc2c(cc1-3)OCO2,71.4%
8,CC(C)(C)c1nc(-c2cccc(NS(=O)(=O)c3c(F)cccc3F)c2F)c(-c2ccnc(N)n2)s1,84.5%
9,N#CC[C@H](C1CCCC1)n1cc(-c2ncnc3[nH]ccc23)cn1,33.7%
10,NC(=O)c1n[nH]n2c1nc(=O)c1c3c(sc12)CCCC3,91.4%
11,C#Cc1cccc(Nc2ncnc3cc4c(cc23)OCCOCCOCCO4)c1,71.3%
12,O=c1[nH]c(N2CCOCC2)nc2scc(-c3ccccc3)c12,97.2%
13,Cc1cc(N(CCNc2ccnc3cc(Cl)ccc23)Cc2ccc3c(c2)OCO3)nc(N2CCCC2)n1,65.4%
14,CC/C(=C(\c1ccc(OCCN2CCCCCCC2)cc1)c1ccc(OC(=O)C2CCCCC2)cc1)c1ccc(Cl)cc1,100%
15,Cc1ccc(Nc2nccc(N(C)c3ccc4c(C)n(C)nc4c3)n2)cc1S(N)(=O)=O,27.5%
16,CN1CCC(CNc2ccc3ncc(-c4cccc(OC(F)(F)F)c4)n3n2)CC1,-8.6% (active)
17,CNC(=O)c1cnc(C)nc1-c1cc(C(C)(C)C)c(O)c(C(C)(C)C)c1,98.2%
18,COc1cc2c(cc1OCCCCCN1CCN(c3ncnc4ccccc34)CC1)N=CC1CCCN1C2=O (stereo not given),-58.2% (active)
19,C[C@@H](C[C@H](CCO)c1cc(C(F)(F)F)cc(C(F)(F)F)c1)c1ccc2ccccc2c1,91.1%
20,CC/C(=C(/c1ccc(Cl)cc1)c1ccc(OCCN2CCCCC2)cc1)c1ccc(Cl)cc1,84.5%

row,Compound,growth
1,Nc1c2c(c(O)c3c1=C(CO)C=N3)=NCCS2,-85.9% (active)
2,COc1ccc2c(CCCC(c3ccccc3)c3ccccc3)c3[n+](cc2c1OC)CCc1cc2c(cc1-3)OCO2,2.75% (active)
3,CC(C)=CCc1cc2c(cc1O)C1=C(C(=O)C3=C(C1=O)S(=O)(=O)CCN3)C(C=C(C)C)O2 (stereo not given),-54.1% (active)
4,CO/C=C/C(=O)c1cc2cnc3c(=N)cc(NC(=O)C(C)C)c([nH]1)c23,-40.3% (active)
5,CC[C@@H]1C(=O)N(C)c2cnc(Nc3ccc(C(=O)NC4CCN(C)CC4)cc3OC)nc2N1C1CCCC1,52.6%
6,CC/C=C\C[C@H]1C/C=C2/C(=O)C=C[C@@H]2C/C=C\CCCC(=O)O1,-54.8% (active)
7,N#CC1(C#N)C(c2cccs2)NC(c2cccs2)C1(C#N)C#N (stereo not given),102%
8,CCOC(=O)c1sc(NC(=O)COc2ccc(/C=C3\Cc4ccc(Cl)cc4C3=O)cc2)nc1C,97.1%
9,CCn1c(-c2nonc2N)nc2c(C#CC(C)(C)O)ncc(OC[C@H]3CCCNC3)c21,113%
10,CNC(=O)c1cc(Oc2ccc(NC(=O)Nc3cc(C(C)(C)C)nn3-c3ccc4ncccc4c3)c(F)c2)ccn1,-15.9% (active)
11,NS(=O)(=O)c1ccc(CCN2C(=O)/C(=C\c3ccc(Cl)cc3)C=C2c2ccc3ccccc3c2)cc1,80.8%
12,O=C1/C(=C\c2cccc(OCCCCCOc3ccc(Cl)cc3)c2)N=C2SCCCN12,60.3%
13,Cc1cc(C)n(CC(=O)Nc2ccc(-c3nc4ccccc4s3)cc2)n1,100%
14,O=C(Nc1ccc(C2=NCCCN2)cc1)c1ccc(C(=O)Nc2ccc(C3=NCCCN3)cc2)nc1,101%
15,C=CC(=O)Nc1cc2c(Nc3ccc(F)c(Cl)c3)ncnc2cc1C#CC(C)(C)N1CCN(C)CC1,-97.4% (active)
16,COC(=O)[C@H](Cc1ccccc1)NC(=O)[C@@H](OC)[C@@H]1Cc2cc3cc(OC4CC(OC5CC(O)C(O)C(C)O5)C(O)C(C)O4)c(C)c(O)c3c(O)c2C(=O)[C@H]1OC1CC(OC2CC(OC3CC(C)(O)C(O)C(C)O3)C(O)C(C)O2)C(O)C(C)O1 (stereo not given in full),-33% (active)
17,COc1ccc(C(=O)N2c3ccccc3Sc3ccccc32)c(F)c1,46.1%
18,CN1[C@@H]2CC[C@H]1/C(=C\c1ccccc1)C1=C2[C@@H](c2ccccc2)C(C#N)=C(N)O1,67.2%
19,Cc1cc(Oc2ccccc2)ccc1Nc1ncnc2ccc(-c3cnc(Cl)c(NS(C)(=O)=O)c3)cc12,36.9%
20,CO[C@H](C(=O)N[C@@H](CCCCNC(=O)OCc1ccccc1)C(=O)OC(C)(C)C)[C@@H]1Cc2cc3cc(OC4CC(OC5CC(O)C(O)C(C)O5)C(O)C(C)O4)c(C)c(O)c3c(O)c2C(=O)[C@H]1OC1CC(OC2CC(OC3CC(C)(O)C(O)C(C)O3)C(O)C(C)O2)C(O)C(C)O1 (stereo not given in full),-75.5% (active)

# From PubChem BioAssay (NCI)
